About 5,800 (36%) of roughly 16,000 compounds were called active. Another 23% or so got no clear call; they are omitted. The call rests on the fitted dose curve; in most records, active means well fitted curve in the direction sought with a large enough effect; inconclusive means small, poorly fitted or top-dose-only effect, or effect the other way; inactive means no such curve, though single readings can be large or run the other way. The list shows a part of the results.
target: Cytochrome P450 2C19 (Homo sapiens) (UniProt P33261); assay: Cytochrome panel assay with activity outcomes; conditions: recombinant CYP, pro-luciferin dealkylation, luminescence, p450-cyp2c19; series mostly up to 57.1 µM; activity, negative = inhibition: at the top concentration
On the % scale 0 is the no-effect control and ±100 the full control effect.

Cytochrome P450 2C19 (Homo sapiens), sequence (P33261 whole entry, looked up): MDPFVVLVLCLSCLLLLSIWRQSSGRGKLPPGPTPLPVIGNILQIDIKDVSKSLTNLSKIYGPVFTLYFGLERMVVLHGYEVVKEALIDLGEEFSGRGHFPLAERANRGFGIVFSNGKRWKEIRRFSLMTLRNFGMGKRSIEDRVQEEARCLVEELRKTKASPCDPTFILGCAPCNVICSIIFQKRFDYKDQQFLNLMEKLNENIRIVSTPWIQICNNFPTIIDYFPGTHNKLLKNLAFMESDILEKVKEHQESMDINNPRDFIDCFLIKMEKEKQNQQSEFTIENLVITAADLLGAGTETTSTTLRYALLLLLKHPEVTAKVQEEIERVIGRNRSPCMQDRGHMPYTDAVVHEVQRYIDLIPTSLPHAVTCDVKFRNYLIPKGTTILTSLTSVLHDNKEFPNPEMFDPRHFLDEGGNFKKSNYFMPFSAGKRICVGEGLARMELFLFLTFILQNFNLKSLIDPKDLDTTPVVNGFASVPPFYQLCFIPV

activity, negative = inhibition, inactive:
CCN1CCCC1Cn1cnc2c([nH]c3ccc(C)cc32)c1=O (stereo unspecified) -42.8%
C[C@@H]1O[C@@H](n2cc(F)c(=O)[nH]c2=O)[C@H](O)[C@@H]1O -13.4%
COc1ccccc1CN1CCCC2(CCN(C(C)=O)CC2)C1 -44.6%
CC(=O)OC[C@H]1O[C@@H](O/N=C(\C)CCN2CCc3nc(-c4ccccc4)c(-c4ccccc4)cc3C2)[C@H](OC(C)=O)[C@@H](OC(C)=O)[C@H]1OC(C)=O 6.61% [at 11.4 µM]
O=C1C=C(NCC2CCCO2)C2(CCCCC2)O1 (stereo unspecified) -39.1%
C[C@@]12CC(=O)[C@@H]3[C@@H](CCC4=CC(=O)CC[C@]43C)[C@@H]1CC=C2CC(=O)O 30.4% [at 11.4 µM]
Cc1nnc(-c2cnn(-c3ccccc3)c2N)n1Cc1ccccc1 -12.1%
CN(C)CCCNc1c(C(=O)O)cnc2c1cnn2C 12.7%
O=S(=O)(c1ccccc1)N1CCC2(CCCN(c3cccc(-c4ccccc4)c3)C2)CC1 -6.1%
CNC(C)c1cc(OC)ccc1OC (stereo unspecified) -11.9%
COc1cccc(Nc2ncc3nc(C)c(=O)n(CCC#N)c3n2)c1 -15.9%
Cc1nc2cnc(N3CCN(C)CC3)nc2n(C)c1=O 6.26%
CCS(=O)(=O)N1CCC[C@H]2CN3CCc4cc(OC)ccc4[C@@H]3C[C@@H]21 -31.5%
COc1ccc(OC)c(NC(=O)CC(Cc2ccccc2OC)C(=O)O)c1 (stereo unspecified) -24.6%
CCc1cc(C(=O)OC)c(NC(=O)CCCC(=O)O)s1 -16.5%
COc1ccc(C(=O)N2CCC3(CCN(Cc4ccncc4)CC3)CC2)cc1 -24.1%
CNC(=O)c1c(I)c(C(=O)NCC(=O)Nc2c(I)c(C(=O)O)c(I)c(C(=O)NCCO)c2I)c(I)c(N(C)C(C)=O)c1I -35.8% [at 25.6 µM]
COc1cccc(Nc2ncc3ncc(=O)n(CCC#N)c3n2)c1 -23.9%
CC(C)=CCC/C(C)=C/CO/N=C1/[C@H]2O[C@@H]2[C@@H](O)[C@H]2[C@H]1CCn1c(=O)n(Cc3cc4c(cc3Cl)OCO4)c(=O)n12 9.01% [at 11.4 µM]
CN(C)CCCN1CC(C(=O)O)CC1=O (stereo unspecified) 4.71%

AC50, active:
c1cc(-c2sc(-c3ccncc3)c(-c3ccncc3)c2-c2ccncc2)ccn1 1.58 µM
Cc1ccc(CNC(=O)Cn2c(=O)oc3ccccc32)o1 3.55 µM
FC(F)(F)c1ccccc1-c1nccc(NCc2cccs2)n1 2 µM
CCCC(=O)N=C1SC2CS(=O)(=O)CC2N1c1ccc(CC)cc1 (stereo unspecified) 7.08 µM
O=S(=O)(NCc1cc(-c2ccc(Cl)cc2)no1)c1ccc(Cl)cc1 1.58 µM
CCNc1ncc2ncc(=O)n(Cc3cccc(OC)c3)c2n1 2 µM
O=C1Nc2ccc(F)cc2C12SCCS2 11.2 µM
CCOC(=O)N1CCN(c2c(-c3ccccc3)c3cc(Cl)ccc3[nH]c2=O)CC1 3.16 µM
Cc1nn(C(C)C(=O)N2CCc3ccccc32)c(C)c1[N+](=O)[O-] (stereo unspecified) 11.2 µM
Cc1ccc(S(=O)(=O)Nc2ccc(=O)n(Cc3ccc(Cl)c(Cl)c3)c2)cc1 0.158 µM
COC(=O)c1sccc1-c1ccc(C(=O)Nc2cccc(Cl)c2)o1 3.16 µM
CCc1ccccc1NC(=O)CSc1nc(-c2ccccc2)nn1C(=O)c1cccc([N+](=O)[O-])c1 0.398 µM
O=c1cnc2cnc(Oc3ccccc3)nc2n1Cc1cccs1 1.26 µM
CC(C)CCn1nnnc1C(c1ccc(F)cc1)N1CCN(C(=O)c2ccco2)CC1 (stereo unspecified) 4.47 µM
O=C(Nc1nnc(C2CC2)s1)c1ccncc1 17.8 µM
O=S(=O)(C=C(c1ccccc1)c1ccccc1)c1ccccc1 2.82 µM
CN(C)S(=O)(=O)Oc1ccccc1C(=O)Nc1cccc(C(F)(F)F)c1 2 µM
CS(=O)(=O)Nc1ccc([N+](=O)[O-])cc1OC1CCCCC1 0.0794 µM
O=C(CC(c1ccccc1)c1ccccc1)Nc1ccc2c(c1)OCCO2 2.82 µM
O=C(Cc1cccs1)N/N=C/C(Br)=C/c1ccccc1 7.08 µM
O=C(Nc1ccc2nc(SCc3ccc(Cl)cc3)sc2c1)c1ccccc1C(=O)N1CCOCC1 3.98 µM
O=C(NC1CCCCC1)C(Cc1ccccc1)N1C(=O)C2C3CCC(C3)C2C1=O (stereo unspecified) 11.2 µM
CCn1ccnc1C[C@@H]1COc2ccccc2O1 10 µM
Cc1[nH]nc(N2CCCCCC2)c1[N+](=O)[O-] 6.31 µM
O=C(O)c1cccc(N2CCCC2=O)c1 31.6 µM
O=C(NCCNS(=O)(=O)c1ccccc1Cl)c1cc(OCC(F)(F)F)ccc1OCC(F)(F)F 14.1 µM

From PubChem BioAssay AID1851 (National Center for Advancing Translational Sciences (NCATS), 2009)
